Screens as filed in PubChem BioAssay.
This is a sample that favours compounds with a hit; in the whole collection about 19% have one here.
HT1080 IDH1KD tx = HT-1080 IDH1 knockdown cell toxicity (counter line); HT-1080 IDH1 knockdown viability, ATP luminescence, 48 h; Potency, µM (highest dose often 46.1 µM), for the others: top-dose activity, negative = toxicity, most hits filed as cytotoxic; actives 2% (n = 360,000); AID 686971;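 note: potency is the fitted concentration of half-maximal effect; 0% = DMSO wells and -100% = cell-free medium wells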
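% activity derives from luminescence (CellTiter-Glo), normalised to DMSO and no-cell wells. HT-1080-IDH1KD cells, 750/well, had 48 h compound exposure at 37 °C.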
DT40 TDP1 no CPT = qHTS for Inhibitors of human tyrosyl-DNA phosphodiesterase 1 (TDP1): qHTS in cells in absence of CPT; DT40 Tdp1-/- hTDP1 cells, no CPT, ATP luminescence, 48 h; actives 15% (n = 420,000); Potency, µM (series often up to 46.2 µM), without a hit: at the top dose activity change, negative = growth inhibition, actives largely listed as inhibitors; note: potency is the fitted concentration of half-maximal effect; nearly all actives have a fitted effect of over 55% in size
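Seeded 400 DT40-hTDP1 cells/well (vehicle DMSO, no 20 nM CPT); pinned compounds; ≥48 hr at 37 °C; CellTiter-Glo luminescence as viability measure.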
uPA generation = cell surface uPA generation inhibition; cell surface uPA generation assay, qHTS; Potency, µM (series often up to 38.3 µM), inactives show top-dose activity change, negative = inhibition, hits mostly inhibitors; actives 0.31% (n = 330,000); AID 540303; active = well fitted inhibition curve with a large enough effect; inconclusive = small, poorly fitted or top-dose-only effect; inactive = no such curve, though single readings can be large or run the other way; tested in mouse RAW 264.7 cells; note: potency is the fitted concentration of half-maximal effect; nearly all actives have a fitted effect of over 55% in size
IL-1B inflam inh = inflammasome signaling inhibition, IL-1 beta readout. THP-1 LPS/ATP IL-1B secretion, AlphaLISA, 16 h; stronger effect = lower value. AID 743279. activity change, % at 57.5 µM. actives 4.7% (n = 360,000); in the data active = activity change below about -50%; inconclusive = mostly about -30% to -49%
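Secreted IL-1B measured by AlphaLISA bead assay after 16 h compound exposure of THP-1 cells; compounds (final up to 57.5 uM) added 1 h before LPS (250 ng/mL) and ATP (1.25 mM) stimulation; lower signal means less secretion.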
HT1080-NT tox = kills 2HG-producing HT-1080-NT fibrosarcoma cells; actives 1.6% (n = 360,000); HT-1080-NT fibrosarcoma viability, CellTiter-Glo ATP luminescence, 48 h; Potency, µM (doses to about 46.1 µM), inactives show at the highest dose activity, negative = less viability, hits mostly cytotoxic; AID 686970;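 note: NT is the 2HG producing partner of a matched IDH1 knockdown line; potency is the fitted concentration of half-maximal effect; 0% = DMSO-treated cells and -100% = media-only wells without cells; nearly all actives have a fitted effect of over 55% in size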
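Luminescent CellTiter-Glo readout after 48 hours of compound exposure at 37 degrees C defined viability of HT-1080-NT cells. Activity was normalized to DMSO wells and cell-free media wells; concentration-response curves were fitted and assigned curve classes.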
DT40 TDP1 CPT = DT40-hTDP1 cell growth loss with CPT. chicken DT40 Tdp1-/-;hTDP1 cells + 20 nM CPT, ATP luminescence, 48 h. actives 12% (n = 420,000). Potency, µM (top dose mostly 46.2 µM), without a hit: top-dose activity change, negative = growth inhibition, hits mostly inhibitors; note: potency is the fitted concentration of half-maximal effect; nearly all actives have a fitted effect of over 55% in size
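Cell growth measured by CellTiter-Glo luminescence after a minimum 48 h, 37 C compound exposure with 20 nM CPT in Tdp1-knockout DT40 cells stably expressing hTDP1, seeded 400/well; qHTS titration format.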
* = called active by the depositor; ? = inconclusive; . = no result shown; ! = not confirmed by another sample; [ ] = another dose, or the depositor's remark. Unless noted, calls come from the whole dose curve; as a rule, active = well fitted curve in the direction sought with a large enough effect; inconclusive = small, poorly fitted or top-dose-only effect, or another doubt; inactive = no such curve, though single readings can be large; an effect the other way counts as inactive or inconclusive. Unless noted, % is set by controls: 0 for no effect and ±100 for the full control effect.

SMILES | HT1080 IDH1KD tx | DT40 TDP1 no CPT | uPA generation | IL-1B inflam inh | HT1080-NT tox | DT40 TDP1 CPT
Cc1cc([N+](=O)[O-])nn1CC(=O)N/N=C/c1ccccc1O | ? | 18µM* | ? | 192 | ? | 8.2µM*
Nc1ccccc1-[n+]1c(-c2ccccc2)cc(-c2ccccc2)cc1-c1ccccc1 | ? | 5.8µM* | -5% | -96* | ? | 6.5µM*
COC(=O)C1=C(c2ccc(C(C)=O)cc2)C[C@@H]2CC[C@H]1N2C(=O)NCCOc1ccccc1Cl | 5% | ? | 7% | 0 | 7% | 23µM*
CC(=O)c1ccc2c(c1)C1C(Cl)C(Sc3ccccc3[N+](=O)[O-])CC1C(c1ccccc1[N+](=O)[O-])N2 (stereo not given) | -17% | 13µM* | -1% | -20 | -14% | 10µM*
N[C@@H](Cc1ccc(Oc2cc(I)c(O)c(I)c2)c(I)c1)C(=O)O | . | -5% | . | . | . | 14%
COc1cccc(CNCCc2c[nH]c3ccccc23)c1OC | 0% | -15% | 2% | 12 | -16% | 2%
O=c1c2ccccc2nc(/C=C/c2ccccc2F)n1-c1ccccc1O | -11% | -23% | ? | -87* | -12% | -45%
CCc1nc(SC)ncc1C(=O)Nc1ccc(Cl)cc1C(=O)c1ccccc1 | . | ? | . | . | . | -1%
CC(=O)c1c(O)c(C)c(O)c2c1OC1=Cc3c(c(C)nn3-c3ccccc3)C(=O)C12C (stereo not given) | 1% | 16µM* | . | 36 | -3% | 23µM*
CCc1cc(=O)[nH]c(SCCCF)n1 | 15% | 6% | -2% | 10 | -3% | 0%
CCN(CC)c1ccc(CN(C)CCc2ccc(OC)c(OC)c2)cc1 | -27% | ? | . | -12 | -3% | 23µM*
CC1(C)C[C@H]2C=C(C=O)[C@]3(C=O)C[C@]3(C)[C@H]2C1 | 12µM* | 0.82µM* | 2.2µM* | -108* | 16µM* | 0.92µM*
COc1ccc(-c2oc3cc(OC)ccc3c(=O)c2O)cc1 | . | 12µM* | . | . | . | 12µM*
[Hg+][c]1ccccc1 | . | 0.1µM* | . | . | . | 0.089µM*
COc1cccc(CNCCc2cccc(F)c2)c1OC | 3% | ? | 4% | -8 | -9% | ?
CCOC(=O)C1(CCOc2ccccc2)CCN(Cc2ccccc2OC)CC1 | -15% | 15µM* | 4% | ? | ? | 16µM*
CC(C)(C)c1o[nH]c(=O)c1C[C@H](N)C(=O)O | . | -5% | . | . | . | 5%
N#CCCn1cc(C(=O)Nc2ccccc2Br)c(-c2ccc([N+](=O)[O-])cc2)n1 | -20% | ? | -3% | 19 | -13% | -23%
O=C(N/N=C/c1c(O)n(CCC2=CCCCC2)c(=S)[nH]c1=O)c1ccccc1 | ? | ? | 1% | 42 | ? | ?
CS(=O)(=O)c1ccc2nc(NC(=O)c3ccccc3Br)sc2c1 | -1% | -29% | ? | -12 | 18% | -18%
O=C(/C=C/c1ccc2c(c1)OCO2)c1c(O)n(CCC2=CCCCC2)c(=O)[nH]c1=O | 3% | 5.8µM* | -4% | 0 | 6% | ?
COc1ccc(/C=C/C(=O)c2c(O)n(CCC3=CCCCC3)c(=O)[nH]c2=O)cc1 | -9% | ? | 7% | -16 | -7% | 6.5µM*
Clc1cccc(CNCCc2c[nH]c3ccccc23)c1 | 16µM* | ? | 8% | -92* | 18µM* | ?
C/C(=N\NC(=O)c1ccccc1)c1c(O)n(C2CCCCC2)c(=O)[nH]c1=O | 0% | -8% | 2% | -5 | -7% | 2%
Cc1cc(/C=C2\C(=O)NC(=O)N(c3ccc(Cl)cc3)C2=O)c(C)n1-c1sc2c(c1C#N)CCCC2 | ? | ? | 17% | -26 | -14% | ?
SMILES | HT1080 IDH1KD tx | DT40 TDP1 no CPT | uPA generation | IL-1B inflam inh | HT1080-NT tox | DT40 TDP1 CPT
COc1ccc(C[C@H]2CN3C(=NC[C@@H]3Cc3ccc(O)cc3)N2C[C@H](C)NC(=O)c2ccc(C)c(Br)c2)cc1 | -14% | 21µM* | ? | ? | -15% | 4.6µM*
CN1CCC2(CC1)CCN(C(=O)Oc1ccccc1)CC2 | . | -11% | . | . | . | 5%
CNC(=O)Oc1ccccc1C1CCCCC1 | 13% | -22% | -4% | -1 | -7% | ?
Cc1ccccc1OCC(=O)Nc1ccccc1C(=O)OCc1cc(=O)n2nc(C3CC3)sc2n1 | . | 1.6µM* | . | . | . | 1.6µM*
CNC(=O)Oc1cccc2ccccc12 | . | ? | -6% | 14 | . | ?
OCC1CCCN2CCCCC12 (stereo not given) | . | -6% | . | . | . | 6%
COc1cc(OC)cc(-c2sc3ccc(OC)cc3c2-c2ccc(OCCN3CCOCC3)cc2)c1 | -20% | ? | 10% | -7 | -18% | ?
Cc1ccc(C)c(S(=O)(=O)c2nnn3c2nc(N2CCN(C)CC2)c2sccc23)c1 | . | ? | . | . | . | 16µM*
Cc1nc2ccccc2c(=O)n1-c1cc(F)ccc1F | 6% | -3% | 1% | 4 | -1% | -2%
Cc1cscn1 | 12% | ? | 15% | 28 | 27% | -21%
O=[N+]([O-])c1cccc2c([N+](=O)[O-])cccc12 | 16% | ? | 6% | -14 | -1% | -4%
Cc1cccc(CN2C(=O)CN=C(c3ccccc3)c3ccccc32)c1 | . | 5.8µM* | . | . | . | 5.8µM*
COc1ccc(NS(=O)(=O)c2ccc3c(c2)CCCN3C(=O)C2CCC2)cc1OC | . | 3.7µM* | . | . | . | 2.6µM*
O=C1NC(=S)NC(=O)C1Cc1ccccc1O | 4% | 8% | 4% | -14 | -3% | 9%
CCc1ccc(-c2nn(Cc3ccccc3)cc2C=O)cc1 | -24% | ? | 0% | -59* | ? | ?
COc1ccccc1N1CCN(Cc2cc(C)c(C)cc2O)CC1 | -9% | 21µM* | 1% | -20 | -11% | 23µM*
COC(=O)C1=C(c2cccc(OCc3ccccc3)c2)C[C@@H]2CC[C@H]1N2C(=O)NCc1cccc(F)c1 | -23% | ? | ? | -15 | ? | ?
Cn1c(=O)c2c(nc(N/N=C/c3c(O)n(C4CCCCC4)c(=S)[nH]c3=O)n2C)n(C)c1=O | -20% | ? | -3% | 59 | -18% | ?
